According to PubChem BioAssay AID1619 (SRMLSC, 2009):
Hit rate of the full screen: of about 220,000 compounds, about 830 (0.38%) were called active.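 How the source made its calls: active means compound inhibiting the enzyme by more than half at any dose during confirmatory dose-response retesting; inconclusive means strong single-dose inhibitors picked by rank but not retested; inactive means the rest.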 Only a sample is shown. Potency and affinity values are given separately.

Target: Leucine aminopeptidase (Plasmodium falciparum (isolate 3D7)) (UniProt Q8IL11)
Test: P. falciparum M17LAP inhibitors, primary screen, biochemical, fluorogenic H-Leu-NHMec substrate, 1536-well (AID 1619);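 further: plate controls were full reaction with DMSO carrier for no effect and no enzyme background for full effect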
Conditions: recombinant M17LAP, H-Leu-NHMec fluorogenic kinetic assay; at 30 µM; active compounds read high

Chain of Leucine aminopeptidase (Plasmodium falciparum (isolate 3D7)) (Q8IL11 whole entry, looked up): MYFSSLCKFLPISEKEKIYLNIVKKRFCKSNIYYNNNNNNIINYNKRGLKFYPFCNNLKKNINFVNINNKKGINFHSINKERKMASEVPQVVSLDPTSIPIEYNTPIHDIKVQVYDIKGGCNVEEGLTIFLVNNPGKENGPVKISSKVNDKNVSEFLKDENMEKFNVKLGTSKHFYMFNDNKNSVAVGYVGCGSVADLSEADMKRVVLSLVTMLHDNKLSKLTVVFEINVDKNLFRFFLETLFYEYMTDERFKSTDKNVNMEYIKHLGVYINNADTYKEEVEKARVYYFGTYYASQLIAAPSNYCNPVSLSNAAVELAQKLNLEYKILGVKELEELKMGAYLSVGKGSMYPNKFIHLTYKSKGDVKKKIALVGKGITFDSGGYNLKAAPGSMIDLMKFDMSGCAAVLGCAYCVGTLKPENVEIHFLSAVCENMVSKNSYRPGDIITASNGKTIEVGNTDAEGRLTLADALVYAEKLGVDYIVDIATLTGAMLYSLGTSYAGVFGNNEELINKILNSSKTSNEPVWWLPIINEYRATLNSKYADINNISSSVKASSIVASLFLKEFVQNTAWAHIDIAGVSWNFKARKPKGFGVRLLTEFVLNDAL

inhibition, inactive:
NC(=O)c1c(NC(=O)C2CCCO2)sc2c1CCC2 (stereo not given) 40%, COC(=O)c1c(NC(=O)c2ccoc2C)sc2c1CCC2 -15.6%, CCOC(=O)c1c(NC(=O)c2ccoc2C)sc2c1CCC2 16.6%, NC(=O)c1c(NC(=O)C2CCCO2)sc2c1CCCC2 (stereo not given) 25.2%, O=c1cc(-c2ccc([N+](=O)[O-])cc2)c2cc3c(cc2[nH]1)OCCO3 0.51%, CCc1cccc(C)c1NC(=S)N(CCN(C)C)C(C)c1cccnc1 (stereo not given) 3.46%, CSc1nnc(-c2sc3cc(C(F)(F)F)cnc3c2-c2cccnc2)n1C 2.54%, COc1cc(OC)c2ccc(=O)oc2c1C(CC(=O)N1CCOCC1)c1ccc2c(c1)OCO2 (stereo not given) 11.3%, CCCc1cc(=O)[nH]c(SCCOc2ccc(Cl)cc2)n1 3.09%, CCN=C(NCC)SC1CC(=O)N(c2ccccc2)C1=O (stereo not given) 0.73%, COc1ccc(S(=O)(=O)Nc2ccc(C(F)(F)F)cc2)cc1OC 8.66%, Cn1cnc(S(=O)(=O)Nc2ccc(C(F)(F)F)cc2)c1 8.69%, Cc1cc(NC(=O)CN2CCCCC2C)no1 (stereo not given) 15.1%, CC(=C/c1ccccc1)/C=N/NC(=O)CSc1nc(C)cc(C)n1 22.8%, COc1ccccc1/C=C/C=N/NC(=O)CC1C(=O)NN=C1C (stereo not given) 13.6%, CC1=NNC(=O)C1CC(=O)N/N=C/C=C/c1ccccc1 (stereo not given) 19.3%, COc1ccccc1/C=C\C=N\NC(=O)CCn1nnc2ccccc21 4.22%, Cc1ccc(NC(=O)CCC(=O)N/N=C/C=C/c2ccccc2)cc1 16.5%, CC1=NNC(=O)C1CC(=O)N/N=C/C(Br)=C/c1ccccc1 (stereo not given) 15.5%, CC1C(=O)NN=C1C(=O)N/N=C\C(Br)=C\c1ccccc1 (stereo not given) 45.9%, CC(/C=N/NC(=O)CSc1nc(C)cc(C)n1)=C\c1ccccc1 11.7%, Cc1ccc(C(=O)Nc2cc(=O)n(C)c(=O)n2C)cc1C 1.37%, CCNC(=O)C/C(C)=N/NC(=O)C1CCCCC1 12.5%, CCn1ccnc1CN(C)Cc1nc(-c2ccc(C(=O)OC)cc2)no1 2.83%, O=C(CNS(=O)(=O)c1ccc(C(=O)N2CCOCC2)cc1)N1CCOCC1 -0.01%, COc1ccccc1NC(=S)N1CCC(c2nc3ccccc3o2)CC1 2.4%, CCOC(=O)CCn1c(=S)n(CCC(=O)OCC)c2ccccc21 9.93%, COc1ccc(N2CCN(CC(O)COc3ccc([N+](=O)[O-])cc3)CC2)cc1 (stereo not given) 4.37%, NC(=O)c1cccc(CC(=O)c2ccccc2)c1 -5.22%, O=C(Cc1ccccc1)c1c[nH]c(C(=O)O)c1 -7.97%, O=c1[nH]nc(N/N=C/c2ccccc2OC(F)F)c(=O)[nH]1 3.73%, CC(=O)Nc1scc(C)c1-c1nc2ccccc2s1 -9.4%, Cc1cccc(C)c1NC(=O)CCCSc1nc2ccccc2s1 2.06%, O=C(O)CCC(=O)Nc1nc2ccccc2s1 16.1%, Cc1csc(NC(=O)CSCC(=O)O)c1-c1nc2ccccc2s1 1.7%, O=C(NNC(=S)Nc1ccc(Br)cc1Cl)c1ccncc1 21.5%, CCOC(=O)c1ccc(NC(=O)C2CCCN(S(=O)(=O)c3cnc[nH]3)C2)cc1 (stereo not given) -0.78%, COc1ccc(CN2CCN(C(C)C)C(CCO)C2)cc1Cn1cncn1 (stereo not given) 1.4%, COc1ccc(N2CCN(CCCNC(=O)C3CCC(CNc4nc(=S)[nH]c5ccccc45)CC3)CC2)cc1 (stereo not given) 10.8%, COc1ccccc1N(CC(=O)NCCC1=CCCCC1)S(=O)(=O)c1ccccc1 -1.31%, CC1CN(C2CCN(C(=O)c3ccccc3)CC2)CC(C)O1 (stereo not given) 6.07%, O=C(c1ccccc1F)N(Cc1ccc2c(c1)OCO2)Cc1cc2cc3c(cc2n2nnnc12)OCO3 3.97%, CCCN(CCC)C(=O)CSc1nc2c(sc(=S)n2-c2ccc(OCC)cc2)c(=O)[nH]1 30.1%, CCN(CC)C(=O)CSc1nc2c(sc(=S)n2-c2ccccc2)c(=O)[nH]1 12%, CCOc1ccc(-n2c(=S)sc3c(=O)[nH]c(SCC(=O)C(C)(C)C)nc32)cc1 37%, CCOC(=O)CSc1nc2c(sc(=S)n2-c2ccc(OCC)cc2)c(=O)[nH]1 14.5%, CCOC(=O)CSc1nc2c(sc(=S)n2Cc2ccco2)c(=O)n1-c1ccccc1 6.2%, CCOC(=O)c1sc(=S)n(-c2ccccc2)c1N 6.93%, CCN(CC)C(=O)CSc1nc2c(sc(=S)n2Cc2ccco2)c(=O)n1-c1ccccc1 8.29%, O=S(=O)(c1cc(Cl)cc(Cl)c1)N1CCCC1c1nc2ccccc2s1 (stereo not given) -5.02%, O=C(COc1ncnc2sccc12)Nc1ccc2c(c1)OCCO2 34.8%, COc1ccccc1CNC(=O)COc1ccccc1OC 3.35%, Cc1cccc(NC(=O)Nc2ccc3c(c2)N(C)C(=O)CS3)n1 3.25%, O=c1c2c(-c3ccc(Cl)cc3)csc2ncn1/N=C/c1cccc([N+](=O)[O-])c1O -4.46%, Cc1ccc(N2NC(C)(c3cccs3)NC2=S)cc1 (stereo not given) -1.38%, COc1cc(NC(=O)c2nccnc2N)cc(C(=O)Nc2cccc(C(F)(F)F)c2)c1 -5.13%, O=C(O)c1ccc(Cn2cc(C(F)(F)F)ccc2=O)cc1 -4.03%, O=C(CC1Sc2ccccc2NC1=O)Nc1cccnc1 (stereo not given) 5.83%, O=C(CC1Sc2ccccc2NC1=O)Nc1cccc(-c2nnc3n2CCCCC3)c1 (stereo not given) 3%, O=C(O)c1ccc(NC(=O)C2(c3ccccc3)CCCC2)cc1 3.99%, COc1ccc2nc(Nc3sc4c(c3C(N)=O)CCCC4)sc2c1 8.22%, Fc1cccc2sc(Nc3nc4c(F)cccc4s3)nc12 16.7%, CC1CCc2c(sc(NC(=O)C3c4ccccc4Oc4ccccc43)c2C(N)=O)C1 (stereo not given) 8.46%, COC(=O)Nc1sc2c(c1C(N)=O)CCC(C)C2 (stereo not given) 26.4%, CC(=O)c1ccc(Nc2ccc(-c3ccccc3F)nn2)cc1 28.4%, COC(=O)c1ccccc1NC(=O)C(C)c1ccc([N+](=O)[O-])cc1 (stereo not given) -0.59%, N#C/C(C(=O)NCc1ccccc1)=C1/N=C(NC(=O)c2cccs2)c2ccccc21 5.68%, CCOC(=O)C1=C(C)N=C2SCCC(=O)N2[C@@H]1c1cccs1 3.63%, NC(=O)CC(NC(=O)Cc1cccc2ccccc12)c1ccc(NC2CCC2)c([N+](=O)[O-])c1 (stereo not given) 15%, COC(=O)c1cn(C(=O)c2cccc(C)c2)c2ccccc12 1.71%, Cc1ccc(C(=O)NC(=S)NNC(=O)COc2ccccc2C)cc1 -0.9%, O=C(NC(=S)NNC(=O)c1ccccc1F)c1cccnc1 5.36%, Cc1cccc(C(=O)NC(=S)NNC(=O)COc2ccc(Cl)cc2)c1 8.45%, O=C(NNC(=S)NC(=O)c1cccnc1)c1ccc(Cl)cc1 71.2%, Cc1cccc(C(=O)NC(=S)Nc2ccccc2C(=O)O)c1 3.36%, O=C(Cc1ccccc1)NNC(=S)NC(=O)c1cccnc1 13.8%, Cc1cccc(C(=O)NC(=S)NNC(=O)c2ccc(Cl)cc2)c1 86.2%, Cc1cccc(NC(=S)NNC(=O)Cc2ccccc2)c1 15.6%, O=C(O)c1ccc2c(c1)SC1=NS(=O)(=O)CCN12 -2.18%, CCN1CCN(C(=O)CSc2cc(=O)n(CC)c3ccccc23)CC1 4.46%, CCC(C)NC(=O)CS(=O)Cc1nc(-c2ccccc2C)oc1C (stereo not given) 2.41%, Cn1c(N)c(C(=O)c2ccc(F)cc2F)c(=O)n(C)c1=O 5.53%, COC(=O)[C@H](Cc1ccccc1)NC(=O)O[C@H]1C(=O)c2ccc(OC)cc2O[C@@H]1c1ccc2c(c1)OCO2 -10.7%, CN(C(=O)c1ccc(NC(=O)C2CC=CCC2C(=O)O)cc1)c1ccccc1 (stereo not given) 45.1%, CC(=O)Nc1ccc(NC(=O)[C@@H]2CCCC[C@@H]2C(=O)O)cc1 -3.15%, O=C(O)C1CCCCC1C(=O)Nc1ccc(-c2ccccc2)cc1 (stereo not given) 6.02%, O=C(O)Cc1ccc(NC(=O)C2CC=CCC2C(=O)O)cc1 (stereo not given) 11.1%, COC(=O)c1ccc(NC(=O)C2C3CCC(C3)C2C(=O)O)cc1 (stereo not given) 39%, CCCOC(=O)c1ccc(NC(=O)C2C3CCC(C3)C2C(=O)O)cc1 (stereo not given) 43.4%, O=C(O)[C@H]1CCCC[C@H]1C(=O)Nc1ccc(Nc2ccccc2)cc1 54.9%, CC(=O)Nc1ccc(NC(=O)C2CCCCC2C(=O)O)cc1 (stereo not given) 8.65%, O=C(O)CCSCCCN1C(=O)c2cccc3cccc(c23)C1=O 8.08%, CCCc1cc(=O)[nH]c(SCC(=O)Nc2cc(C)on2)n1 3.41%, Cc1ccc(C2CC(C(F)(F)F)n3nc(C(=O)Nc4c(C)n(C)n(-c5ccccc5)c4=O)cc3N2)cc1 (stereo not given) 2.06%, COc1ccc(NC(=O)c2ccc(-n3c(C)ccc3C)cc2)c(OC)c1 4.59%
